Measurements reported in PubChem BioAssay (NCATS).
Records with an inconclusive call do not appear. Calls of active or inactive are those of the source. Unless noted, calls follow the shape of the dose curve; as a rule, active = well fitted curve in the direction sought with a large enough effect; inconclusive = small, poorly fitted or top-dose-only effect, or another doubt; inactive = no such curve, though single readings can be large; an effect the other way counts as inactive or inconclusive.

Assays:
[1] = qHTS to identify inhibitors of the type 1 interferon - major histocompatibility complex class I in skeletal muscle: primary screen against the NCATS Pharmaceutical Collection (AID 1347407);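 also: luminescence of HiBiT knocked into endogenous HLA-B as interferon-induced MHC class I level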; also: potency is read from the fitted curve at half-maximal effect; as to activity change, negative = inhibition: % is scaled to controls: 0 for no effect and ±100 for the full control effect
Summary of the method: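 Cells were seeded with 4 ng/ml IFN-beta, incubated 1 h, then dosed with compounds over eight 1:5 steps up to 46 uM final. After 24 h at 37 C, HiBiT lytic reagent was added and luminescence read after 10 min lysis in the dark.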

[2] = qHTS to identify inhibitors of the type 1 interferon - major histocompatibility complex class I in skeletal muscle: primary screen against the NCATS Mechanism Interrogation Plate v5.0 (MIPE) Libary (AID 1347411);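 also: plate controls were vehicle for no effect and reference inhibitor for full effect; nearly all actives have a fitted effect of over 65% in size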
Summary of the method: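 IFN-beta-driven (4 ng/ml) HLA-B-HiBit expression in CRISPR-tagged C25cl48 myoblasts; compounds 11-pt, 1:3, max 46 uM, 24 hr exposure; lytic NanoLuc complementation luminescence.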

[3] = target: Protein phosphatase 1D (Homo sapiens) (UniProt O15297); assay: RapidFire Mass Spectrometry qHTS Assay for Modulators of WT P53-Induced Phosphatase 1 (WIP1) (AID 1347424);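 also: amount of dephosphorylated VEPPL-S-QETFS peptide product formed by WIP1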; also: potency is read from the fitted curve at half-maximal effect;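 as to activity change, negative = inhibition: series mostly up to about 63 µM; plate controls were DMSO wells for no effect and GSK830371 inhibitor control at 10 µM for full effect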
Summary of the method: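 RapidFire mass spectrometry measured dephosphorylated peptide after 5 min room-temperature reaction of 2 uM VEPPL-pS-QETFS with 10 nM WIP1 (50 mM Tris-HCl pH 7.5, 30 mM MgCl2, 0.1 mM EGTA, BSA), following 1 hr compound preincubation; 1 uM isotope-labelled product standard.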

[4] = target: Calcium and integrin-binding protein 1 (Homo sapiens) (UniProt Q99828); assay: Primary qHTS for Identification of Calcium Integrin Binding Protein 1 (CIB1) Competitor (AID 1508620);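 also: GST tagged CIB1 binding a fluorescein labelled alphaIIb integrin peptide tracer; top concentration of the series differs between compounds; % is scaled to controls: 0 for no effect and ±100 for the full control effect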
Summary of the method: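 CIB1-GST (1 uM final) and compound incubated 15 min at room temperature before adding FITC-alphaIIb peptide tracer (100 nM final). Competition for binding read by fluorescence polarization (ex 480, em 540) after another 15 min at room temperature.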

[5] = Primary qHTS for small molecule stabilizers of the endoplasmic reticulum resident proteome: Secreted ER Calcium Modulated Protein (SERCaMP) assay (AID 1508630); also: % is scaled to controls: 0 for no effect and ±100 for the full control effect
Summary of the method: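 The SH-SY5Y reporter protocol was run at 3 concentrations up to 38.3 uM (primary) or 11 concentrations (follow-up): 16 h compound, 100 nM thapsigargin for 4 h, then extracellular luciferase luminescence.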

[6] = Primary qHTS for inhibitors of La Crosse Virus (LACV) - induced cell death in SH-SY5Y cells (AID 1508616);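 also: top concentration of the series differs between compounds; 0% = infected DMSO wells and 100% = uninfected DMSO wells; higher means more rescue of cells from virus-induced death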
Summary of the method: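 Screening measures cell viability in LACV-infected SH-SY5Y cultures. Compound was added before virus (0.01 MOI), and ATP was detected by luminescence 6 days later.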

[7] = A High-Content qHTS Against Drug Library for the Identification of Small Molecules that Inhibit DYT1 Early Onset Primary Dystonia-Associated Cell Pathology (AID 1645839; calls by dose curve; also: potency is read from the fitted curve at half-maximal effect; as to % pathology change, negative = correction: series mostly up to about 46 µM)
Summary of the method: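 High-content imaging quantified EGFP-TorsinA mislocalization in HEK293-derived cells inducibly expressing DYT1 mutant torsinA, after 48 h exposure to compound given together with tetracycline induction. Cell count served as a toxicity channel alongside %pathology.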

[8] = target: Cytochrome P450 2D6 (Homo sapiens) (UniProt P10635); assay: Cytochrome P450 family 2 subfamily D member 6 (CYP2D6) small molecule antagonists: luciferase biochemical (cell-free) qHTS assay (AID 1645840; active = well fitted curve in the direction sought with a large enough effect in the repeat runs; an effect the other way counts as inactive or inconclusive; also: nearly all actives have a fitted effect of over 55% in size; also: potency is read from the fitted curve at half-maximal effect)
Summary of the method: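 P450-Glo CYP2D6 system: proluciferin substrate converted by enzyme to luciferin, read by luminescence proportional to activity. Enzyme-substrate mix with compound 10 min at room temperature, then NADPH regeneration 1 h before detection reagent.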

[9] = target: Cytochrome P450 3A4 (Homo sapiens) (UniProt P08684); assay: Cytochrome P450 family 3 subfamily A member 4 (CYP3A4) small molecule antagonists: luciferase qHTS assay (AID 1645841; active = well fitted curve in the direction sought with a large enough effect in the repeat runs; an effect the other way counts as inactive or inconclusive; also: nearly all actives have a fitted effect of over 45% in size)
Summary of the method: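 Luminescent CYP3A4 activity readout: compounds plus enzyme-substrate mix 10 min at room temperature, reaction started with NADPH regenerating system for 1 h, stopped with detection reagent, read after 20 min. Ketoconazole served as control.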

[10] = target: Cytochrome P450 2C9 (Homo sapiens) (UniProt P11712); assay: Cytochrome P450 family 2 subfamily C member 9 (CYP2C9) small molecule antagonists: luciferase biochemical (cell-free) qHTS assay (AID 1645842; active = well fitted curve in the direction sought with a large enough effect in the repeat runs; an effect the other way counts as inactive or inconclusive; also: nearly all actives have a fitted effect of over 55% in size; also: potency is read from the fitted curve at half-maximal effect)
Summary of the method: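 P450-Glo CYP2C9 system: proluciferin substrate with enzyme in mix containing 0.4% BSA, 10 min at room temperature, then NADPH regeneration solution added and incubated 1 h at 37C. Detection reagent stopped reaction; luminescence read after 20 min as RLU.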

[11] = target: Protein phosphatase 1D (Homo sapiens) (UniProt O15297); assay: Rhodamine-PBP qHTS Assay for Modulators of WT P53-Induced Phosphatase 1 (WIP1) (AID 1347425); also: % of control where 0% means no effect
Summary of the method: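 5 nM WIP1 + 10 uM Rh-PBP, 50 mM Tris pH 7.5, 30 mM MgCl2, 1 mM TCEP, 0.1 mM EGTA, BSA; cpds pinned, 1 hr RT; + 10 uM phosphopeptide; fluorescence 1-min reads x 11 min; delta = f1 - f0.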

[12] = Counterscreen qHTS for small molecule stabilizers of the endoplasmic reticulum resident proteome: GLuc-NoTag assay (AID 1508627);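 also: SH-SY5Y cells given compound then 100 nM thapsigargin to empty ER calcium; series mostly up to about 76 µM; 0% = thapsigargin alone and -100% = DMSO vehicle control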
Summary of the method: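 Counterscreen line: SH-SY5Y-GLuc-NoTag cells, treated with compound 19 hr before a 4 hr, 100 nM thapsigargin calcium depletion. Secreted Gaussia luciferase in the medium was measured by luminescence after coelenterazine was added (0.07x final), with cells unlysed.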

[13] = Confirmatory qHTS for small molecule stabilizers of the endoplasmic reticulum resident proteome: Secreted ER Calcium Modulated Protein (SERCaMP) assay (AID 1508628); also: series mostly up to about 76 µM; % is scaled to controls: 0 for no effect and ±100 for the full control effect; nearly all actives have a fitted effect of over 40% in size
Summary of the method: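 GLuc-SERCaMP-expressing SH-SY5Y cells, pretreated 16 h with compound, are challenged with thapsigargin to empty ER calcium stores; after 4 h, coelenterazine is added directly to the medium and luminescence is imaged.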

[14] = Cell Viability qHTS for small molecule stabilizers of the endoplasmic reticulum resident proteome (AID 1508629); settings: cell viability counter-screen, 100 nM thapsigargin for final 4 h;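 also: human SH-SY5Y neuroblastoma cells carrying the GLuc-SERCaMP reporter; compound exposure about 46 h in total before the viability read; % is scaled to controls: 0 for no effect and ±100 for the full control effect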

Chain of Protein phosphatase 1D (Homo sapiens) (O15297 whole entry, looked up): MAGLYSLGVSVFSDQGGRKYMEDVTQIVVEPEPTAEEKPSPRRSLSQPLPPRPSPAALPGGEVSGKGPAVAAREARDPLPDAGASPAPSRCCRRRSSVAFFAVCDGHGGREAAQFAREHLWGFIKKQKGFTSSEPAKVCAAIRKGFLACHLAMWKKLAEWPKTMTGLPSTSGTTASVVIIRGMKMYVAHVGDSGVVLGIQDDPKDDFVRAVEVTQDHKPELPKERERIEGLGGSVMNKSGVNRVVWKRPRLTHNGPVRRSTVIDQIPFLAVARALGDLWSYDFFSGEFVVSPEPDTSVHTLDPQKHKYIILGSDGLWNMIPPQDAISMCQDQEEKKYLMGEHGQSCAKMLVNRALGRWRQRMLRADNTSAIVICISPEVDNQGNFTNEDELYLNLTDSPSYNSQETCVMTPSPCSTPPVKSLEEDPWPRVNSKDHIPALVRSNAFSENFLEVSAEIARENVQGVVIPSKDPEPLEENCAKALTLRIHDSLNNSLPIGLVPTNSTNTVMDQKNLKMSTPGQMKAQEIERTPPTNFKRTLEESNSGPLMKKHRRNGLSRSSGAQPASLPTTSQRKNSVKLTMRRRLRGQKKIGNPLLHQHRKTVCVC
Chain of Cytochrome P450 2C9 (Homo sapiens) (P11712 whole entry, looked up): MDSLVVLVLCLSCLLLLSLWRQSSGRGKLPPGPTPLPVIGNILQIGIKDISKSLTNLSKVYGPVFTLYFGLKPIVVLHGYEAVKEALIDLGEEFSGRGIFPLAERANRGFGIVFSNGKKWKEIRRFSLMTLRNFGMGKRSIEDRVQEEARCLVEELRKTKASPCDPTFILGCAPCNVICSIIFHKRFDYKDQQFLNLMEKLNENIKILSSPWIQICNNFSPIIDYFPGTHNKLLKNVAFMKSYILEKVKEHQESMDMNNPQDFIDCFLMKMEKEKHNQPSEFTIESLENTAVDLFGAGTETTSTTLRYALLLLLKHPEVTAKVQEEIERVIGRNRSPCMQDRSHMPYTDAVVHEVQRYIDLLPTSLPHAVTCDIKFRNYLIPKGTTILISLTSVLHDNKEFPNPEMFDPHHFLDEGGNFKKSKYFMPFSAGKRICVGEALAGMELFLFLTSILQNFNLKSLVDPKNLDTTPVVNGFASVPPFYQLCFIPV
Chain of Cytochrome P450 2D6 (Homo sapiens) (P10635 whole entry, looked up): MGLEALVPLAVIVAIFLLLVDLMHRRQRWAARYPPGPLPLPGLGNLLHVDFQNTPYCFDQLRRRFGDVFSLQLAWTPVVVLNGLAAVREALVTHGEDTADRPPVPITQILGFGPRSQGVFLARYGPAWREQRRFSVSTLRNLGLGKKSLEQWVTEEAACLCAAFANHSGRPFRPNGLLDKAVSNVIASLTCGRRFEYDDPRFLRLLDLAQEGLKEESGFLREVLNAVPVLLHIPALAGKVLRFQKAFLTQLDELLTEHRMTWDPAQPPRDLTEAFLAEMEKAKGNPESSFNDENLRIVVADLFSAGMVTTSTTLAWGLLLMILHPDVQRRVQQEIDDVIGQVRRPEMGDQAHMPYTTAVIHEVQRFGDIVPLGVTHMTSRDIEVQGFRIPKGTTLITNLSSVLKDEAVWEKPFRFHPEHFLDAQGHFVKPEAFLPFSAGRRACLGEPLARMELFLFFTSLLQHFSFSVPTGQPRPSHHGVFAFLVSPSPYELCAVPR
Chain of Calcium and integrin-binding protein 1 (Homo sapiens) (Q99828 whole entry, looked up): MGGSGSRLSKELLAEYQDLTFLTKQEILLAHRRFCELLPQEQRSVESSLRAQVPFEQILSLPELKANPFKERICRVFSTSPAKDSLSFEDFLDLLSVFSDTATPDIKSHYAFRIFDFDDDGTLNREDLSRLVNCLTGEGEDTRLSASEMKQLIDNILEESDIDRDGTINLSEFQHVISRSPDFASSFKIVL
Chain of Cytochrome P450 3A4 (Homo sapiens) (P08684 whole entry, looked up): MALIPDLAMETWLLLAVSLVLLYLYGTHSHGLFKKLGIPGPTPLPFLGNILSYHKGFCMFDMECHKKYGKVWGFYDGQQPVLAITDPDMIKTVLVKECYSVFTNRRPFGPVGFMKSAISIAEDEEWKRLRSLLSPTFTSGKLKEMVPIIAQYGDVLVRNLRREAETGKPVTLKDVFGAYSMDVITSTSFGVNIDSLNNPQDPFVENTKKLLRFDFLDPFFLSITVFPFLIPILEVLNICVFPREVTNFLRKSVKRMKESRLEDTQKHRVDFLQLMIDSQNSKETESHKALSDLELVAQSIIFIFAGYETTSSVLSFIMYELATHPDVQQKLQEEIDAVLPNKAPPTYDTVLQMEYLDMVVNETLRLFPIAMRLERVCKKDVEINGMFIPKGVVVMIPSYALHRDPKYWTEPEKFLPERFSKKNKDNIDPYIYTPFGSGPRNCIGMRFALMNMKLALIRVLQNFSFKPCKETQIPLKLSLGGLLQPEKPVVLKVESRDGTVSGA

CC/C(=C(/CC)c1ccc(O)cc1)c1ccc(O)cc1
inactive: Potency [1] | Potency [2] | Potency [4] | Potency [5]
active: Potency [3] 15.8 µM

Nc1ccn([C@@H]2O[C@H](CO)[C@@H](O)C2(F)F)c(=O)n1
inactive: Potency [1] | Potency [2] | Potency [3] | Potency [6] | Potency [4] | Potency [5] | Potency [7] | Potency [8] | outcome [9] | Potency [10]

C=CCc1ccc(O)c(OC)c1
inactive: Potency [1] | Potency [3] | outcome [11] | Potency [6] | Potency [4] | Potency [5] | Potency [7] | Potency [8]

CC(=O)OCC(=O)[C@@]1(O)CC[C@H]2[C@@H]3CCC4=CC(=O)C=C[C@]4(C)[C@H]3[C@@H](O)C[C@@]21C
inactive: Potency [1] | Potency [3] | outcome [11] | Potency [6] | Potency [4] | Potency [5] | Potency [7] | Potency [10]

COc1cc2c(cc1OC)C(=O)C(CC1CCN(Cc3ccccc3)CC1)C2 (stereo not given)
active: Potency [7] 12.6 µM
inactive: Potency [1] | Potency [3] | outcome [11] | Potency [6] | Potency [4] | Potency [5]

COc1c2occc2c(OC)c2c(=O)cc(C)oc12
active: Potency [10] 11 µM
inactive: Potency [1] | Potency [3] | outcome [11] | Potency [6] | Potency [4] | Potency [5] | Potency [7]

CC(=O)O[C@]1(C(C)=O)CC[C@H]2[C@@H]3C[C@H](C)C4=CC(=O)CC[C@]4(C)[C@H]3CC[C@@]21C
active: Potency [10] 3.09 µM
inactive: Potency [1] | Potency [2] | Potency [3] | outcome [11] | Potency [6] | Potency [4] | Potency [5] | Potency [8] | outcome [9]

CC(=O)c1ccc2c(c1)N(CCCN1CCC(CCO)CC1)c1ccccc1S2
inactive: Potency [1] | Potency [3] | outcome [11] | Potency [6] | Potency [4] | outcome [12]

O=C(O)CNC(=O)c1ccccc1
inactive: Potency [1] | Potency [3] | outcome [11] | Potency [6] | Potency [4] | Potency [5] | Potency [7] | Potency [8] | Potency [10]

CC(C)N=C(N)/N=C(\N)Nc1ccc(Cl)cc1
active: Potency [8] 3.09 µM
inactive: Potency [1] | Potency [3] | outcome [11] | Potency [6] | Potency [4] | outcome [12] | Potency [10]

OC[C@@H](O)[C@@H](O[C@@H]1O[C@H](CO)[C@H](O)[C@H](O)[C@H]1O)[C@H](O)[C@@H](O)CO
inactive: Potency [1] | Potency [3] | outcome [11] | Potency [6] | Potency [4] | Potency [5] | Potency [7] | Potency [10]

CCCCCC=CCC=CCCCCCCCC(=O)OCC
inactive: Potency [1] | Potency [3] | outcome [11] | Potency [6] | Potency [4] | Potency [5] | Potency [7]
active: Potency [10] 9.77 µM

CN(C)CC/C=C1/c2ccccc2COc2ccc(CC(=O)O)cc21
inactive: Potency [1] | Potency [2] | Potency [3] | outcome [11] | Potency [4] | Potency [8] | Potency [10]

CCn1cc(C(=O)O)c(=O)c2cnc(N3CCCC3)nc21
inactive: activity change, negative = inhibition [1] -17.9% [at 9.18 µM] | activity change, negative = inhibition [3] -0.783% [at 12.6 µM] | activity change, negative = inhibition [11] -2.4% [at 11.5 µM] | activity change [6] -0.143% [at 0.858 µM] | Potency [4] | activity change, negative = inhibition [5] -14.1% [at 7.35 µM] | % pathology change, negative = correction [7] 0.401% [at 9.22 µM] | activity change, negative = inhibition [8] -1.21% [at 11.5 µM] | activity change, negative = inhibition [10] -2.8% [at 11.5 µM]

CCCCOc1ccc(C(=O)CCN2CCCCC2)cc1
inactive: Potency [1] | Potency [3] | outcome [11] | Potency [6] | Potency [4] | Potency [5]
active: Potency [7] 10 µM

CCCCCCCCCCCCCCCCCC(=O)OCC(O)CO (stereo not given)
inactive: Potency [1] | Potency [3] | outcome [11] | Potency [6] | Potency [4] | outcome [12] | Potency [13] | max response [14] 15.4% | Potency [7] | Potency [8] | Potency [10]

CN1CCN(C(c2ccccc2)c2ccccc2)CC1
inactive: Potency [1] | Potency [3] | outcome [11] | Potency [6] | Potency [4] | outcome [12] | Potency [10]

C[C@@H](CN(C)C)CN1c2ccccc2Sc2ccccc21
inactive: Potency [1] | Potency [3] | outcome [11] | Potency [6] | Potency [4]

CC1(C)OC[C@@H](COC(=O)CCc2ccc(OC[C@@H](O)CNCCNC(=O)N3CCOCC3)cc2)O1
inactive: Potency [1] | Potency [3] | outcome [11] | Potency [6] | Potency [4] | Potency [5] | Potency [7] | Potency [10]

COc1cc2c(cc1OC)[C@@H]1CC(=O)[C@@H](CC(C)C)CN1CC2
inactive: Potency [1] | Potency [3] | outcome [11] | Potency [6] | Potency [4] | Potency [5] | Potency [7]
active: Potency [10] 15.5 µM

CCOc1ccc(NC(=O)CC(C)O)cc1 (stereo not given)
inactive: Potency [1] | Potency [3] | outcome [11] | Potency [6] | Potency [4] | Potency [5] | Potency [7] | Potency [8] | Potency [10]

CC(=O)CC(c1ccc([N+](=O)[O-])cc1)c1c(O)c2ccccc2oc1=O (stereo not given)
inactive: Potency [3] | outcome [11] | Potency [6] | Potency [4] | Potency [5] | Potency [7] | Potency [8]
active: Potency [1] 1.49 µM | Potency [10] 2.19 µM
